Source: PubChem (several laboratories)
Hits are enriched below; roughly 2.6% of the tested compounds scored in any of these assays.
MCL1 BIM primary: inhibitors of MCL1 binding to BIM-BH3, primary screen, biochemical, fluorescence polarization. GST-MCL1 / FITC-Bim-BH3 fluorescence polarization. inhibition, % at 10.9 µM. 0.68% of 320,000 active. AID 2057, 2009;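 active means inhibition above the mean inhibition of all tested compounds plus 3 SD, set per campaign, cut at about 40% in these data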;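 further: 0% = DMSO wells and 100% = unlabeled Bim-BH3 peptide control; higher means more loss of mP so more displacement of Bim peptide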
Target sequence (Q07820 whole entry, looked up): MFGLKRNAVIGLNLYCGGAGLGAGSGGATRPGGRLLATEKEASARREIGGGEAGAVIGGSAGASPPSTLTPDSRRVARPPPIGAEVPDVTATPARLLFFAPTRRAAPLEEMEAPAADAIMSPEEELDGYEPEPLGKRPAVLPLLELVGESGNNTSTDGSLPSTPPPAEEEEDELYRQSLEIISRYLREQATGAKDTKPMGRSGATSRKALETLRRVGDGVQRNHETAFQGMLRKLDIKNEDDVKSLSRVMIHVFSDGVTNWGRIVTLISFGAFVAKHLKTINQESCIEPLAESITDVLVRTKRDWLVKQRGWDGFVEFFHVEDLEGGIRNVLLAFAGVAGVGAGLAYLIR
Mcl-1 Bim block: inhibitors of Bim peptide binding to Mcl-1, primary screen, biochemical, bead-based flow cytometry, multiplex; Induced myeloid leukemia cell differentiation protein Mcl-1 (Homo sapiens), Q07820; Bim peptide-Mcl-1 binding; inhibition, % at 10 µM; 0.1% of 190,000 active; AID 1009, 2008; in the data active means inhibition above about 40%;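 further: 0% = no compound tracer wells and 100% = peptide blocker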
Mcl1 Bid PPI: Mcl-1/Bid binding inhibitors, primary screen, biochemical, TR-FRET, 1536-well | Induced myeloid leukemia cell differentiation protein Mcl-1 (Homo sapiens), Q07820 | TR-FRET Mcl-1/Bid-Dy647 peptide binding | inhibition, % at 21.7 µM | 0.97% of 220,000 active | AID 1021, 2008;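 active means compounds that cut the binding signal by more than half at the single screening dose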;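 further: His-tagged Mcl-1 with europium anti-His antibody binding Bid BH3 peptide; 0% = Mcl-1 plus peptide wells and 100% = peptide-only wells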
eIF4E 4G PPI: eIF4E–eIF4G protein interaction inhibitors, primary screen, biochemical, uHTS, TR-FRET, eIF4GI fragment | Eukaryotic translation initiation factor 4E (Mus musculus) + Eukaryotic translation … | TR-FRET eIF4E-eIF4GI(517-606) binding, 2 h | inhibition, % at 21.7 µM | 0.37% of 220,000 active;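 active means inhibition above about 30%, limit read from the data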;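 further: 0% = full FRET control wells and 100% = background wells lacking eIF4GI fragment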
14-3-3 Bad inh: inhibitors of 14-3-3 zeta/Bad binding, primary screen, biochemical, TR-FRET, bovine 14-3-3 zeta; 14-3-3 protein zeta/delta (Bos taurus), P63103; TR-FRET 14-3-3zeta/Dy647-pBad peptide displacement, 1 h; inhibition, % at 21.7 µM; 0.71% of 220,000 active; AID 781, 2007;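 active means inhibition above about 70%, limit read from the data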;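 further: 0% = full 14-3-3 plus peptide FRET controls and 100% = background without 14-3-3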
Target sequence (P63103 whole entry, looked up): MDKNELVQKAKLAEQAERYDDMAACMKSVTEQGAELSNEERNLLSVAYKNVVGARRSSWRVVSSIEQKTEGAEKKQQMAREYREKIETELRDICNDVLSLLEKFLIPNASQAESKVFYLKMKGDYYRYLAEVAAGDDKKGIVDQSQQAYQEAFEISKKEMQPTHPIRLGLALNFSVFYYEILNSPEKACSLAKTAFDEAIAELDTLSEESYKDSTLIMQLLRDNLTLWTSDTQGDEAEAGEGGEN
Mcl1 Noxa PPI: Mcl-1/Noxa binding inhibitors, primary screen, biochemical, TR-FRET, 1536-well. Induced myeloid leukemia cell differentiation protein Mcl-1 (Homo sapiens), Q07820. TR-FRET Mcl-1/Noxa peptide binding, 2 h. inhibition, % at 21.7 µM. 1.5% of 220,000 active;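 active means compounds that cut the protein-peptide binding signal by more than 50% relative to plate controls in a single-dose test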;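 further: His-tagged Mcl-1 with rhodamine Noxa BH3 peptide and terbium anti-His antibody; 0% = Mcl-1 plus Noxa peptide wells and 100% = peptide-only wells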
An asterisk follows results filed as active; [ ] = remark or other dose.

For CCCc1ccc(-c2cc(C(=O)Nc3ccc([N+](=O)[O-])cn3)c3ccccc3n2)cc1 the results were MCL1 BIM primary -6, Mcl-1 Bim block -2, Mcl1 Bid PPI -1, eIF4E 4G PPI 2, 14-3-3 Bad inh -4 and Mcl1 Noxa PPI 12.
Cc1cc2nc(C3CCCN(C(=O)NCc4ccccc4)C3)[nH]c2cc1C (configuration not stated) was read as MCL1 BIM primary -4, Mcl-1 Bim block 2, Mcl1 Bid PPI 9, eIF4E 4G PPI 6, 14-3-3 Bad inh 76* and Mcl1 Noxa PPI 29.
For Clc1ccc(OCCN2CCCCC2)c(Cl)c1 the results were MCL1 BIM primary 4, Mcl-1 Bim block 2, Mcl1 Bid PPI 75*, eIF4E 4G PPI 0, 14-3-3 Bad inh 36 and Mcl1 Noxa PPI 35.
`Cc1ccc(-c2nc3ccccc3o2)cc1NC(=S)NC(=O)/C=C/c1ccco1` gave MCL1 BIM primary -1, Mcl-1 Bim block -2, Mcl1 Bid PPI 2, eIF4E 4G PPI 2, 14-3-3 Bad inh -4 and Mcl1 Noxa PPI 4.
`Cc1ccc(C2C(C#N)=C(N)Oc3cc4c(cc32)OCO4)cc1` (configuration not stated) gave MCL1 BIM primary -6, Mcl-1 Bim block -2, Mcl1 Bid PPI -26, eIF4E 4G PPI 0, 14-3-3 Bad inh 3 and Mcl1 Noxa PPI 17.
CCC(C)c1ccccc1NC(=O)C(C)NCCN(C)C (configuration not stated) was read as MCL1 BIM primary -5, Mcl1 Bid PPI 60*, eIF4E 4G PPI 4, 14-3-3 Bad inh 49 and Mcl1 Noxa PPI 23.
For O=[N+]([O-])c1cccc(C=Nc2cccc3ccccc23)c1O the results were MCL1 BIM primary 2.
For CCCSc1cc(NCCOC(=O)CCC)c([N+](=O)[O-])c2nonc12 the results were MCL1 BIM primary 4, Mcl-1 Bim block 0, Mcl1 Bid PPI -10, eIF4E 4G PPI -2, 14-3-3 Bad inh -17 and Mcl1 Noxa PPI 8.
For CCOc1ccc(-c2nnc(SCC(=O)Nc3ccc4c(c3)c3ccccc3n4CC)n2N)cc1 the results were MCL1 BIM primary 4, Mcl-1 Bim block 7, Mcl1 Bid PPI 50, eIF4E 4G PPI -48, 14-3-3 Bad inh 73* and Mcl1 Noxa PPI 18.
CCOC(=O)C(=O)NNc1ccc(F)cc1 was read as MCL1 BIM primary 3, Mcl1 Bid PPI -29, eIF4E 4G PPI 31*, 14-3-3 Bad inh 1 and Mcl1 Noxa PPI -43.
`Brc1ccc(-n2cnc(-c3ccccc3)c2)cc1` gave MCL1 BIM primary 4.
`O=C1C2C3C=CC(CC3)C2C(=O)N1c1ccccc1[N+](=O)[O-]` (configuration not stated) gave MCL1 BIM primary 2, Mcl-1 Bim block -2, Mcl1 Bid PPI 12, eIF4E 4G PPI 0, 14-3-3 Bad inh 4 and Mcl1 Noxa PPI 30.
For O=C(Nc1cccc(NC(=O)c2ccc(Br)o2)n1)c1ccc(Br)o1 the results were MCL1 BIM primary -80, Mcl-1 Bim block 1, Mcl1 Bid PPI -11, eIF4E 4G PPI -1, 14-3-3 Bad inh 75* and Mcl1 Noxa PPI -35.
`COc1ccccc1OCCOc1ccc(/C=C2/C(=N)N3OC(C)=CC3=NC2=O)cc1OC` gave MCL1 BIM primary -7, Mcl-1 Bim block 0, Mcl1 Bid PPI 84*, eIF4E 4G PPI -10, 14-3-3 Bad inh 59 and Mcl1 Noxa PPI -22.
Cc1ccc(S(=O)(=O)N(C)C)cc1NC(=O)COC(=O)c1ccc2ccccc2n1 was read as MCL1 BIM primary 15.
CCOC(=O)c1c(NC(=O)COC(=O)Cn2c(C)nc3ccccc32)sc2c1CCCC2 was read as MCL1 BIM primary -4, Mcl-1 Bim block -149, Mcl1 Bid PPI 56*, eIF4E 4G PPI 11, 14-3-3 Bad inh 88* and Mcl1 Noxa PPI 3.
Screening O=C(CN1C(=O)C2CC=C(Cl)CC2C1=O)NCc1ccccc1 (configuration not stated) returned MCL1 BIM primary 42*, Mcl-1 Bim block 1, Mcl1 Bid PPI -20, eIF4E 4G PPI 2, 14-3-3 Bad inh 5 and Mcl1 Noxa PPI -4.
`O=c1c(O)c(-c2ccc(O)cc2O)oc2cc(O)cc(O)c12` gave Mcl-1 Bim block 3, Mcl1 Bid PPI -42, eIF4E 4G PPI 9, 14-3-3 Bad inh 57 and Mcl1 Noxa PPI 103*.
For CC(C)(C)c1cc(C(=O)Nc2cccnc2)cc(C(=O)Nc2cccnc2)c1 the results were MCL1 BIM primary 1.
For CN(Cc1ccccc1)C(=O)c1[nH]cnc1C(=O)Nc1cccc(Cl)c1 the results were MCL1 BIM primary 15.
For CC1CCCN(CCOCCOc2ccc(Cl)cc2Br)C1 (configuration not stated) the results were MCL1 BIM primary 2, Mcl-1 Bim block -2, Mcl1 Bid PPI 31, eIF4E 4G PPI -11, 14-3-3 Bad inh 71* and Mcl1 Noxa PPI 18.
For COc1ccc(CCNC(=O)c2noc(C)c2[N+](=O)[O-])cc1OC the results were MCL1 BIM primary -1.
`CC(C)=CCc1cc(-c2oc3cc(O)cc(O)c3c(=O)c2O)ccc1O` gave MCL1 BIM primary 1.
`Cc1nc2cc(C)c(C)cc2s1` gave MCL1 BIM primary 5, Mcl-1 Bim block -1, Mcl1 Bid PPI -36, eIF4E 4G PPI 2, 14-3-3 Bad inh 1 and Mcl1 Noxa PPI -6.
Screening Cn1cc(Br)c(NC(=O)/C=C/C(=O)O)n1 returned MCL1 BIM primary -1, Mcl1 Bid PPI 18, eIF4E 4G PPI 10, 14-3-3 Bad inh 5 and Mcl1 Noxa PPI 67*.
Screening COc1cc(/C=N/Nc2nc3ccccc3s2)cc([N+](=O)[O-])c1O returned MCL1 BIM primary 17, Mcl1 Bid PPI 13, eIF4E 4G PPI 6, 14-3-3 Bad inh 0 and Mcl1 Noxa PPI 32.
Screening O=C(c1ccc(-n2cccc2)cc1)N1CCN(Cc2ccccc2)CC1 returned MCL1 BIM primary -8, Mcl-1 Bim block 1, Mcl1 Bid PPI -25, eIF4E 4G PPI 2, 14-3-3 Bad inh 91* and Mcl1 Noxa PPI 6.
Screening Cc1ccc(-c2cc(C(=O)Nc3ccc(S(=O)(=O)Nc4ncccn4)cc3)[nH]n2)c(O)c1C returned MCL1 BIM primary 3, Mcl1 Bid PPI -5, eIF4E 4G PPI -9, 14-3-3 Bad inh 26 and Mcl1 Noxa PPI 56*.
`CCCc1n(CC)c2ccccc2[n+]1CC(O)COC1CCCCC1` (configuration not stated) gave MCL1 BIM primary -17, Mcl-1 Bim block 4, Mcl1 Bid PPI 9, eIF4E 4G PPI 4, 14-3-3 Bad inh 15 and Mcl1 Noxa PPI 27.
